Experimental data reported in the supplement of paper PMC10849652.
Of roughly 8,800 targets only a part is listed; those with a hit were picked by preference. About 0.5% of all pairs of compound and target were hits. A number with no mark means an inactive call.

Legend:
Test in all cases: log2 fold change, soluble protein after heating vs DMSO (PISA); higher = thermal stabilisation; K562 lysate, 10 uM; active = over 0.2 and 3.5 SD of the protein, either way, in both replicates (recomputed)
erlotinib = compound: C#Cc1cccc(Nc2ncnc3cc(OCCOC)c(OCCOC)cc23)c1 [erlotinib]
In short: (§1)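 Thermal stability, expressed as log-two fold change relative to solvent controls, is given from duplicates. Crude K562 extract in PBS pH 7.4 with 1 mM MgCl2, at 1 mg/mL protein, was treated with 10 μM compound for 30 min and heated in aliquots for 3 min across 48°C-58°C. After pooling, adjustment to 0.5% NP-40 at 4°C and centrifugation at 21,000xg for 90 min, supernatant protein was measured by TMTpro 16plex LC-MS/MS with channel sums equalised.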

[1] = compound: C/C(=N\NC(=O)C1=CC(=CC=C1)S(=O)(=O)N2CCOCC2)/C3=C(C=CC(=C3)Cl)O
In short: as §1

[2] = compound: C1=CC(=CC=C1C2=NC3=C(N2)C=C(C=C3)C(=O)N)OC4=CC=C(C=C4)Cl
In short: as §1

[3] = compound: C1=CC2=C(C=CC(=C2)/C=C\3/C(=O)NC(=NCC4=CC=CS4)S3)N=C1
In short: as §1

[4] = compound: C1=CC2=NC=CN=C2C=C1/C=C/3\C(=O)NC(=O)S3
In short: as §1

[5] = compound: C1=CC=C(C=C1)C2=NC(=C(N2)C3=CC=NC=C3)C4=CC(=C(C=C4)Cl)O
In short: as §1

[6] = compound: C1=CC=C2C(=C1)C3=NNC4=CC=CC(=C43)C2=O
In short: as §1

[7] = compound: C1CCN(C1)C(=O)NC2=CC=CC(=C2)NC3=NC=C(C(=N3)NCCC4=CN=CN4)Br
In short: as §1

[8] = compound: C1CN(CCC1(CC2=CC=C(C=C2)Cl)N)C3=NC=NC4=C3C=CN4
In short: as §1

IRAK-1-4 Inhibitor I = compound: C1COCCN1CCN2C3=CC=CC=C3N=C2NC(=O)C4=CC(=CC=C4)[N+](=O)[O-] [IRAK-1-4 Inhibitor I]
In short: as §1

ibrutinib = compound: C=CC(=O)N1CCC[C@@H](n2nc(-c3ccc(Oc4ccccc4)cc3)c3c(N)ncnc32)C1 [ibrutinib]
In short: as §1

[9] = compound: CC(=O)c1cnc2ccc(-c3cc(Cl)c(O)c(Cl)c3)nc2c1N[C@H]1CC[C@H](CN(C)C)CC1
In short: as §1

ralimetinib = compound: CC(C)(C)Cn1c(N)nc2ccc(-c3[nH]c(C(C)(C)C)nc3-c3ccc(F)cc3)nc21 [ralimetinib]
In short: as §1

[10] = compound: CC(C)(O)CC(=O)NCCn1ccc2ncnc(Nc3ccc(Oc4cccc(C(F)(F)F)c4)c(Cl)c3)c21
In short: as §1

[11] = compound: CC(C)C1=C2N=C(C=C(N2N=C1)NCC3=CC=CC=C3)NCCCCCCN
In short: as §1

[12] = compound: CC1=C(C(CC(=O)N1)C2=CC=C(C=C2)C(F)(F)F)C(=O)NC3=C(C=C4C(=C3)C=NN4)F
In short: as §1

[13] = compound: CC1=C(C2=C(C=C1)C(=O)C3=CC=CC=C3N2CCCN)C
In short: as §1

[14] = compound: CC1=C(C=C(C=C1)NC(=O)C2=CC(=CC=C2)C(C)(C)C#N)NC3=CC4=C(C=C3)N=CN(C4=O)C
In short: as §1

[15] = compound: CC1=C(C=C(C=C1)NC(=O)C2=CC(=CC=C2)N(C)C)NC(=O)C3=CC=C(C=C3)O
In short: as §1

[16] = compound: CC1=CC=C(C=C1)SC2=C3C=C(SC3=CN=C2)C(=O)N
In short: as §1

UniProt Q9NW68, sequence (Q9NW68 whole entry, looked up): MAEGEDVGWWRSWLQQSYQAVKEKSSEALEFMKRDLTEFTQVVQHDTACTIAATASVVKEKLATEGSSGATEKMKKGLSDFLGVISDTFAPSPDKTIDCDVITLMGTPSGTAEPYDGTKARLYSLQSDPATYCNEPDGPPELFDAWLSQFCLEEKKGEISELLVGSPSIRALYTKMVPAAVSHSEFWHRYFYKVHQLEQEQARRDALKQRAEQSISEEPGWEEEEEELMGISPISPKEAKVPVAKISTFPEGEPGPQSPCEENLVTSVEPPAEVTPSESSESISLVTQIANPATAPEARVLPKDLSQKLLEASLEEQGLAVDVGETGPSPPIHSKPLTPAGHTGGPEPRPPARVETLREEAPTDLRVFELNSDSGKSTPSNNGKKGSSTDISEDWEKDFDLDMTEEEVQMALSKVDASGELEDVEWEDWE
UniProt O43861, sequence (O43861 whole entry, looked up): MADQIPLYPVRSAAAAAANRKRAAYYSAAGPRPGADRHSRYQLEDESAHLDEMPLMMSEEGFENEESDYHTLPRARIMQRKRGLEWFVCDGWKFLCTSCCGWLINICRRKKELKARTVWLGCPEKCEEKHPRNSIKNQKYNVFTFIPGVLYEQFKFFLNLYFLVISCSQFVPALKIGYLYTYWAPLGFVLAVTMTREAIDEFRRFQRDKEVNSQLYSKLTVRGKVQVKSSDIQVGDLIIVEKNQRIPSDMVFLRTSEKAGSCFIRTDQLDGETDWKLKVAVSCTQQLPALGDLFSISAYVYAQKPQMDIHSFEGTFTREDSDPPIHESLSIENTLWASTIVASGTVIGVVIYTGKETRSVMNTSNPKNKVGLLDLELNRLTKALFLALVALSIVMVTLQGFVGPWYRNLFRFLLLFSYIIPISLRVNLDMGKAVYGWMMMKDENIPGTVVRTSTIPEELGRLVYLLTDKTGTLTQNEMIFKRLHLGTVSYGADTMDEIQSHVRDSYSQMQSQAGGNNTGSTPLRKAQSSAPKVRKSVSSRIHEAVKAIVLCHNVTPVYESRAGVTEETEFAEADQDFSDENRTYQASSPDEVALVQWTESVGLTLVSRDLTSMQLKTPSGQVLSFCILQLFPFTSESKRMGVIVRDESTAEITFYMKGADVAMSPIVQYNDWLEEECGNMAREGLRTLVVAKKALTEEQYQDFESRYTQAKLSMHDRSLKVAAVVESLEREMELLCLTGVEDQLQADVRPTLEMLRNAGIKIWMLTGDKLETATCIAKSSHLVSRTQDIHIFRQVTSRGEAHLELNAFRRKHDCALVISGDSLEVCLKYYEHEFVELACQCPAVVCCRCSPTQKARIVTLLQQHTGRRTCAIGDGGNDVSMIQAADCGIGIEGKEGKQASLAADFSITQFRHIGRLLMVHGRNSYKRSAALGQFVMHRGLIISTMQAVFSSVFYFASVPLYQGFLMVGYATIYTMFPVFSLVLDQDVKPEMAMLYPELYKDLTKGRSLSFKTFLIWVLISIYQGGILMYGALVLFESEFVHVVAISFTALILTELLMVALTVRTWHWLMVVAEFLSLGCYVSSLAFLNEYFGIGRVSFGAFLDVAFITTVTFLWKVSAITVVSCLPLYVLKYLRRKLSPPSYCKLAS
UniProt P21127, sequence (P21127 whole entry, looked up): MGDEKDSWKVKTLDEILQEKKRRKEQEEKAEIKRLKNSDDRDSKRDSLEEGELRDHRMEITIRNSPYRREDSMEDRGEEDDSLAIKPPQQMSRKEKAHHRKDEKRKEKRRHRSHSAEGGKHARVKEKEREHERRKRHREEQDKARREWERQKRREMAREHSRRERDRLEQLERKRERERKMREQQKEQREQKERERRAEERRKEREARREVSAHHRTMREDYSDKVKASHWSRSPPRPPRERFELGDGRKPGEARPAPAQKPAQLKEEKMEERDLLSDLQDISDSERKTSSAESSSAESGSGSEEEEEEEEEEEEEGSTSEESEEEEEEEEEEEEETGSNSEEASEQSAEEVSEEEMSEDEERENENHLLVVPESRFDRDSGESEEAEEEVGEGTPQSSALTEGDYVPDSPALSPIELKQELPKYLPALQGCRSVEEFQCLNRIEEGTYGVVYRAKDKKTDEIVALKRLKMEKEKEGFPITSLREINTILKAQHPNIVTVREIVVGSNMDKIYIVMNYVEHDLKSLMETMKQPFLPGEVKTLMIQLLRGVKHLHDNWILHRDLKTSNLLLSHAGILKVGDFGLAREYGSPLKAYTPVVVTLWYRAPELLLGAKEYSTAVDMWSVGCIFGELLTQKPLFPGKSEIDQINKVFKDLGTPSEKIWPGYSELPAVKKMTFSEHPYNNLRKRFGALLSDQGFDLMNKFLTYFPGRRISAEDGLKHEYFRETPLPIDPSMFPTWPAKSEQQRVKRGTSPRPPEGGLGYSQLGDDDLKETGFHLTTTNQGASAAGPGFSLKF
UniProt Q8TDI0, sequence (Q8TDI0 whole entry, looked up): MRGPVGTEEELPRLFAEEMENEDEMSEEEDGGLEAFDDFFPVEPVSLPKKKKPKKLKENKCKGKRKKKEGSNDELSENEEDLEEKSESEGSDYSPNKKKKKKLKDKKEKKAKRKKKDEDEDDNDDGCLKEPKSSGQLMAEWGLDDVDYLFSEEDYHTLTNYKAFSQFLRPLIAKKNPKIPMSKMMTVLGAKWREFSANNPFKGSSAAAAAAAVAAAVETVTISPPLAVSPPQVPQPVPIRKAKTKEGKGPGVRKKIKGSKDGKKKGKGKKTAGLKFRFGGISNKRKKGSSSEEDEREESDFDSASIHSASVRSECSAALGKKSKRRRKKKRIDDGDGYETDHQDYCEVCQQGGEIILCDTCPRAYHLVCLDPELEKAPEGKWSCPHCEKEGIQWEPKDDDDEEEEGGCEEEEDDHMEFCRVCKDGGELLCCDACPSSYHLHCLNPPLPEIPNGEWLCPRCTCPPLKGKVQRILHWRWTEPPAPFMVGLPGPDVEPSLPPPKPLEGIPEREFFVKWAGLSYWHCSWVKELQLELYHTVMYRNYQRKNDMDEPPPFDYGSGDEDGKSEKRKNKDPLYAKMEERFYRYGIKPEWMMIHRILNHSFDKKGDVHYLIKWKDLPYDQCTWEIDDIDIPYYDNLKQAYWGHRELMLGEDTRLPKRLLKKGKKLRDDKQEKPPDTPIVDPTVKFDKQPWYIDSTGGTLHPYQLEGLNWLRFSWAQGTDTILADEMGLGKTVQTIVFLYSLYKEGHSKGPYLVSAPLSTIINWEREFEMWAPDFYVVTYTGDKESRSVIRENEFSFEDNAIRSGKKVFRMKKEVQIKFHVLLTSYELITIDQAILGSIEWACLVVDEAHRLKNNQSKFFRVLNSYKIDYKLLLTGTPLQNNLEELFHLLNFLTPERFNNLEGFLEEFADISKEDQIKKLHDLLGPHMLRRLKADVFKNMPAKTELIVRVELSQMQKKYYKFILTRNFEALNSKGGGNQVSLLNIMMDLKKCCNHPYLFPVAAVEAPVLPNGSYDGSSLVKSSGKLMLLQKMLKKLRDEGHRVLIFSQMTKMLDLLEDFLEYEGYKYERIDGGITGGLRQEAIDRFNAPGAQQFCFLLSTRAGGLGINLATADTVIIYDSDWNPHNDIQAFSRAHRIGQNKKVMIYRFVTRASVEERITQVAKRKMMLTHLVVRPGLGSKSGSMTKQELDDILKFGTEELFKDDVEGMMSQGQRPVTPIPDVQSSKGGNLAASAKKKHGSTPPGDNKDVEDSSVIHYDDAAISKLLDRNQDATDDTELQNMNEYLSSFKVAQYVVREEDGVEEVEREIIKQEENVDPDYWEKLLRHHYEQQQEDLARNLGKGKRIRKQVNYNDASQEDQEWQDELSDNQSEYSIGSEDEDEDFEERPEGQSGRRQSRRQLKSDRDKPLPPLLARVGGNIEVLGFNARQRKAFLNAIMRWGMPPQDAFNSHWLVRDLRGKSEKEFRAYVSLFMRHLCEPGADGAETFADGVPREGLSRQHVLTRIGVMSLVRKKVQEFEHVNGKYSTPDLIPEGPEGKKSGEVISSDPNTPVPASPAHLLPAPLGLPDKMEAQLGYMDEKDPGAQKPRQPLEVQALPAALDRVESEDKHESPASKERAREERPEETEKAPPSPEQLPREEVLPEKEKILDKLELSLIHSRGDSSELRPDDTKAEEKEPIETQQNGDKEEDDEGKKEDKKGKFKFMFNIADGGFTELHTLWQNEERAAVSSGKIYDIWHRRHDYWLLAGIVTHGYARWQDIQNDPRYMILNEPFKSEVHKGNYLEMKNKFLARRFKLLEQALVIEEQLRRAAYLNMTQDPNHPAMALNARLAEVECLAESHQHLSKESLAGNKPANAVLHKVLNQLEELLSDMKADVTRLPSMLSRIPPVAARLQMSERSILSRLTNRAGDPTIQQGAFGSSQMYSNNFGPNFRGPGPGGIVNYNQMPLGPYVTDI
UniProt P40227, sequence (P40227 whole entry, looked up): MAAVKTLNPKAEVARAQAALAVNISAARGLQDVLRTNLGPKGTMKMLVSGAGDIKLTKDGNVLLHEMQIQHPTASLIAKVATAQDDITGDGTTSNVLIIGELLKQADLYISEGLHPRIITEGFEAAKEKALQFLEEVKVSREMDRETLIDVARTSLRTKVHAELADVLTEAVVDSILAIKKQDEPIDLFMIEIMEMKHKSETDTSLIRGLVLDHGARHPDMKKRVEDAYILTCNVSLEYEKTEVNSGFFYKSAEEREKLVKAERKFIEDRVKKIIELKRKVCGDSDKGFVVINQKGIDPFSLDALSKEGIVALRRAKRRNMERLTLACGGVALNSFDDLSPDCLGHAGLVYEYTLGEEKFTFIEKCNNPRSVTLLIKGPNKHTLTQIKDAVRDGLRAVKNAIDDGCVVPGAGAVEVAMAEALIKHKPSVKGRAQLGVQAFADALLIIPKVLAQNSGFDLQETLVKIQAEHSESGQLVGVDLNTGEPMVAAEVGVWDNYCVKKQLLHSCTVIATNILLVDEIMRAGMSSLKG

| Target | log2 fold change (erlotinib) | log2 fold change [1] | log2 fold change [2] | log2 fold change [3] | log2 fold change [4] | log2 fold change [5] | log2 fold change [6] | log2 fold change [7] | log2 fold change [8] | log2 fold change (IRAK-1-4 Inhibitor I) | log2 fold change (ibrutinib) | log2 fold change [9] | log2 fold change (ralimetinib) | log2 fold change [10] | log2 fold change [11] | log2 fold change [12] | log2 fold change [13] | log2 fold change [14] | log2 fold change [15] | log2 fold change [16] |
| --- | --- | --- | --- | --- | --- | --- | --- | --- | --- | --- | --- | --- | --- | --- | --- | --- | --- | --- | --- | --- |
| CAPN15 (UniProt O75808) | 0.01 | 0.187 | -0.011 | -0.028 | -0.104 | -0.05 | 0.026 | 0.019 | 0.031 | 0.01 | 0.037 | -0.065 | 0.09 | 0.008 | -0.002 | 0.025 | 0.019 | 0.086 | 0.007 | 0.046 |
| CDK11B (UniProt P21127) | 0.01 | 0.025 | -0.029 | 0.008 | -0.018 | 0.017 | -0.049 | -0.016 | -0.003 | -0.021 | -0.008 | 0.438 (active) | 0.028 | 0.034 | 0.01 | -0.027 | -0.011 | 0 | 0.01 | 0.003 |
| ATP9B (UniProt O43861) | 0.008 | -0.057 | 0.034 | 0.175 | -0.07 | 0.031 | 0.081 | 0.027 | -0.103 | -0.037 | -0.156 | 0.08 | -0.044 | -0.053 | -0.021 | 0.225 | 0.049 | 0 | 0.079 | -0.054 |
| CHD5 (UniProt Q8TDI0) | 0.008 | -0.004 | -0.031 | 0.056 | -0.035 | 0.043 | -0.072 | 0.058 | -0.003 | -0.016 | -0.063 | 0.015 | 0 | 0.005 | -0.011 | 0.026 | -0.026 | -0.005 | 0.029 | 0.01 |
| CCT6A (UniProt P40227) | -0.016 | -0.043 | 0.002 | 0.001 | -0.008 | 0.001 | 0.019 | 0.008 | -0.022 | -0.023 | 0.017 | -0.005 | -0.007 | 0.022 | -0.013 | -0.014 | 0.003 | -0.016 | -0.014 | 0.018 |
| BSDC1 (UniProt Q9NW68) | -0.002 | 0.01 | -0.039 | 0.046 | -0.025 | -0.024 | 0.036 | -0.029 | 0 | 0.059 | 0.048 | 0.008 | -0.004 | -0.023 | 0.062 | 0.038 | 0.01 | 0.022 | -0.047 | 0.011 |
| CANX isoform 2 (UniProt P27824) | 0.007 | -0.027 | 0.048 | 0.004 | 0 | -0.007 | -0.042 | 0 | 0.013 | 0.003 | -0.046 | -0.009 | -0.029 | 0.003 | 0.007 | 0.001 | -0.004 | 0.011 | 0.029 | -0.025 |
| C2CD5 isoform 3 (UniProt Q86YS7) | 0.021 | -0.047 | 0.017 | -0.024 | -0.048 | -0.034 | -0.046 | -0.045 | 0.024 | 0.054 | -0.005 | -0.026 | 0.016 | -0.123 | 0.019 | -0.018 | 0.023 | 0.071 | -0.004 | -0.068 |
| CDKN2AIP (UniProt Q9NXV6) | -0.047 | 0.067 | 0.072 | -0.01 | -0.074 | -0.006 | -0.079 | -0.038 | 0 | 0.048 | -0.003 | -0.038 | -0.013 | 0.029 | -0.04 | -0.009 | 0.03 | 0.004 | -0.019 | -0.009 |
